# Assays:
# Experiment in all cases: PBM binding z-score (relative to random genomic background probes); higher = stronger binding; sequences stand for … in GC…GCGATTGACAGCGTAGAATGAAGG
# [1] = tested on: FXR:RXRa (NR concentration 270 nM, RXRa partner concentration 90 nM)
# In short: (§1)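 Ligand-free nuclear receptor dimers were bound for 1 h to custom Agilent 4×180K protein-binding microarrays. Detection used antibodies against each partner (one per run). Binding z-scores rest on regression-normalized fluorescence, with random background probes as the reference.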
# [2] = tested on: LXRa:RXRa (NR concentration 270 nM, RXRa partner concentration 90 nM)
# In short: as §1
# [3] = tested on: LXRa homodimer (NR concentration 270 nM)
# In short: as §1
# [4] = tested on: LXRb:RXRa (NR concentration 270 nM, RXRa partner concentration 90 nM)
# In short: as §1
# [5] = tested on: LXRb homodimer (NR concentration 270 nM)
# In short: as §1
# [6] = tested on: PPARa:RXRa (NR concentration 270 nM, RXRa partner concentration 90 nM)
# In short: as §1
# [7] = tested on: PPARg:RXRa (NR concentration 180 nM, RXRa partner concentration 90 nM)
# In short: as §1
# [8] = tested on: PPARg:RXRa 270nM:90nM, anti-RXR (NR concentration 270 nM, RXRa partner concentration 90 nM)
# In short: as §1
# [9] = tested on: PPARg:RXRa 30nM:10nM, anti-RXR (NR concentration 30 nM, RXRa partner concentration 10 nM)
# In short: as §1
# [10] = tested on: PPARg:RXRa 90nM:30nM, anti-RXR (NR concentration 90 nM, RXRa partner concentration 30 nM)
# In short: as §1
sequence,measurement,setting,value
ATATGTAGGTTACATCCGGGTGATTCAGGCTATG,PBM binding z-score,[1],0.452
same,PBM binding z-score,[2],4.47
same,PBM binding z-score,[3],0.517
same,PBM binding z-score,[4],1.64
same,PBM binding z-score,[5],0.268
same,PBM binding z-score,[6],3.54
same,PBM binding z-score,[7],5.24
same,PBM binding z-score,[8],4.39
same,PBM binding z-score,[9],1.74
same,PBM binding z-score,[10],3.56
AGAATGAGGTTATTAAGAACAGGGAATTGCGGTC,PBM binding z-score,[1],1.53
same,PBM binding z-score,[2],1.45
same,PBM binding z-score,[3],0.11
same,PBM binding z-score,[4],1.22
same,PBM binding z-score,[5],0.0569
same,PBM binding z-score,[6],2.3
same,PBM binding z-score,[7],1.53
same,PBM binding z-score,[8],1.67
same,PBM binding z-score,[9],0.448
same,PBM binding z-score,[10],1.02
CCTTATGGGTCAAGGTTATAGCACGGGTGGTACG,PBM binding z-score,[1],4.02
same,PBM binding z-score,[2],2.78
same,PBM binding z-score,[3],0.0856
same,PBM binding z-score,[4],2.3
same,PBM binding z-score,[5],-0.169
same,PBM binding z-score,[6],4.23
same,PBM binding z-score,[7],5.35
same,PBM binding z-score,[8],5.19
same,PBM binding z-score,[9],2.54
same,PBM binding z-score,[10],4.72
ATTACAGGGTCATCGTAGGCCAGAGTACGCACAG,PBM binding z-score,[1],7.11
same,PBM binding z-score,[2],6.64
same,PBM binding z-score,[3],1.78
same,PBM binding z-score,[4],4.65
same,PBM binding z-score,[5],2.02
same,PBM binding z-score,[6],6.2
same,PBM binding z-score,[7],7.1
same,PBM binding z-score,[8],6.16
same,PBM binding z-score,[9],2.72
same,PBM binding z-score,[10],5.18
TGTCTAAGTTCAAAGGTAACGTAAGTATCCACAC,PBM binding z-score,[1],4.9
same,PBM binding z-score,[2],5.21
same,PBM binding z-score,[3],1.95
same,PBM binding z-score,[4],3.38
same,PBM binding z-score,[5],1.12
same,PBM binding z-score,[6],4.85
same,PBM binding z-score,[7],4.52
same,PBM binding z-score,[8],5.15
same,PBM binding z-score,[9],2.77
same,PBM binding z-score,[10],4.68
CCTAGCCGGCCAGGGTCACTCAAGCATTTCGCTT,PBM binding z-score,[1],2.27
same,PBM binding z-score,[2],1.64
same,PBM binding z-score,[3],-0.316
same,PBM binding z-score,[4],2.03
same,PBM binding z-score,[5],-0.922
same,PBM binding z-score,[6],2.97
same,PBM binding z-score,[7],0.0332
same,PBM binding z-score,[8],0.958
same,PBM binding z-score,[9],-0.474
same,PBM binding z-score,[10],0.121
GCATATAGGTAATACGAGGTGAAAGTCCGATTGT,PBM binding z-score,[1],2.16
same,PBM binding z-score,[2],2.66
same,PBM binding z-score,[3],0.407
same,PBM binding z-score,[4],0.883
same,PBM binding z-score,[5],-0.463
same,PBM binding z-score,[6],1.76
same,PBM binding z-score,[7],1.44
same,PBM binding z-score,[8],1.38
same,PBM binding z-score,[9],0.459
same,PBM binding z-score,[10],0.853
GCCTATAGGTAATACAAGGTGAAAGTCCGATTGT,PBM binding z-score,[1],2.26
same,PBM binding z-score,[2],2.68
same,PBM binding z-score,[3],-0.0258
same,PBM binding z-score,[4],0.783
same,PBM binding z-score,[5],-0.465
same,PBM binding z-score,[6],1.28
same,PBM binding z-score,[7],0.667
same,PBM binding z-score,[8],0.826
same,PBM binding z-score,[9],0.0563
same,PBM binding z-score,[10],0.57
ATACCGAGGTGATCGTGAGGTCGTTGATACTAAC,PBM binding z-score,[1],1.95
same,PBM binding z-score,[2],1.69
same,PBM binding z-score,[3],0.52
same,PBM binding z-score,[4],1.59
same,PBM binding z-score,[5],-0.183
same,PBM binding z-score,[6],1.83
same,PBM binding z-score,[7],0.57
same,PBM binding z-score,[8],0.574
same,PBM binding z-score,[9],-0.146
same,PBM binding z-score,[10],0.356
CGGCAAAGTTCAACTAAGGTAACGTAAAGCACGC,PBM binding z-score,[1],7.42
same,PBM binding z-score,[2],5.93
same,PBM binding z-score,[3],2.94
same,PBM binding z-score,[4],3.99
same,PBM binding z-score,[5],1.22
same,PBM binding z-score,[6],5.03
same,PBM binding z-score,[7],4.7
same,PBM binding z-score,[8],5.19
same,PBM binding z-score,[9],1.6
same,PBM binding z-score,[10],3.81
GGAACGAGGGCATTCGAGTGGATAGCATGGCGAT,PBM binding z-score,[1],0.825
same,PBM binding z-score,[2],0.32
same,PBM binding z-score,[3],-0.525
same,PBM binding z-score,[4],-0.0544
same,PBM binding z-score,[5],-0.833
same,PBM binding z-score,[6],1.13
same,PBM binding z-score,[7],0.858
same,PBM binding z-score,[8],0.594
same,PBM binding z-score,[9],-0.34
same,PBM binding z-score,[10],-0.0101
CCTAGTTGGTCTGGAGGTCACACACCGGATATGA,PBM binding z-score,[1],3.79
same,PBM binding z-score,[2],4.06
same,PBM binding z-score,[3],3.63
same,PBM binding z-score,[4],3.51
same,PBM binding z-score,[5],0.759
same,PBM binding z-score,[6],4.17
same,PBM binding z-score,[7],2.1
same,PBM binding z-score,[8],3.14
same,PBM binding z-score,[9],0.849
same,PBM binding z-score,[10],2.61

# Source: the supplement of paper PMC6555819
